According to PubChem BioAssay AID504840 (Johns Hopkins Ion Channel Center, 2011):
About 890 (59%) of roughly 1,500 compounds were called active.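 How the source made its calls: active means inhibition of the choline-evoked signal at any tested dose together with a fitted dose-response curve; inactive means no inhibition at any dose or no curve.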 The set was probably picked from earlier hits. Only a sample is shown. Results with a measured potency or affinity are listed apart.

Molecular target: High affinity choline transporter 1 (Homo sapiens) (UniProt Q9GZV3)
Experiment: CHT inhibitors, dose response, cell-based, 5-point CRC, membrane potential dye (AID 504840)
Details: HEK293-CHT, choline-induced depolarization, CHT with LV-to-AA double alanine mutation; series mostly up to 37 µM

High affinity choline transporter 1 (Homo sapiens), sequence (Q9GZV3 whole entry, looked up): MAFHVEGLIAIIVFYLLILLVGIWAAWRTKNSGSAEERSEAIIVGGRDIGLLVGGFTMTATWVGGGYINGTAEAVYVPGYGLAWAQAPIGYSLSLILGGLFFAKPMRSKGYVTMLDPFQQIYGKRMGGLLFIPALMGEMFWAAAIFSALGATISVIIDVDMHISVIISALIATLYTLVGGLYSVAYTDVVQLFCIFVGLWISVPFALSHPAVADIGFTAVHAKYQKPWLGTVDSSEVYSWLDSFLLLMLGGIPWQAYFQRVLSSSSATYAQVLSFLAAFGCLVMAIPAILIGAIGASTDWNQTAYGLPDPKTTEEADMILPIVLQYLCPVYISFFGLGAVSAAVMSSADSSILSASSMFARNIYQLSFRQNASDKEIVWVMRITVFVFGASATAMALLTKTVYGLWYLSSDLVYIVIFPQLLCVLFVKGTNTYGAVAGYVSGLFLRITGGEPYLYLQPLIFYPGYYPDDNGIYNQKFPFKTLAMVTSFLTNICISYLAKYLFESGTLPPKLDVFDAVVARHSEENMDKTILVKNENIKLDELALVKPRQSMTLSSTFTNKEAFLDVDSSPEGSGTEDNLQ

outcome, inactive:
COC(=O)CCCCCCCCCC[N+]1(C)CCCCC1, O=S(=O)(Nc1nc2ccccc2s1)c1ccc(Br)s1, COc1ccc(CN2CCN(CC=C(C)C)C(CCO)C2)cc1Cn1cccn1 (configuration not stated), O=C(O)c1ccc(-c2nc(-c3ccccc3Cl)cs2)cc1, O=C(O)c1ccc(/C=C2\COc3ccccc3C2=O)cc1, Cc1cc(C)c2nc(N3CCCN(C(=O)c4cnccn4)CC3)c(C#N)cc2c1, Cc1ccc(Nc2nnc(-c3ccc(N4CCOCC4)c([N+](=O)[O-])c3)c3ccccc23)cc1, CN1/C(=C\C=Nc2cc(S(=O)(=O)N3CCOCC3)ccc2N2CCOCC2)C(C)(C)c2ccccc21, Cc1ccc(C(=O)N/C(=C\c2cccs2)C(=O)NC2CCCCC2)cc1, O=C(CSc1nc(C(F)(F)F)cc(=O)[nH]1)Nc1cccc2ccccc12, CCc1nnc(NC(=O)CSc2nnc(-c3ccccc3OC)n2-c2ccccc2)s1, Cc1ccc(S(=O)(=O)/N=C(/NC(=S)Nc2c(C)n(C)n(-c3ccccc3)c2=O)c2ccccc2)cc1, O=C1c2cccc3c(Nc4ccccc4Cl)c([N+](=O)[O-])cc(c23)C(=O)N1CCO, C=Cn1cc[n+](CC(=O)c2ccc(-c3ccccc3)cc2)c1, COCCNc1nc(-n2nc(C)cc2C)nc2sc3c(c12)CCCC3, CCOC(=O)C(Cc1ccccc1)NC(=O)CCCC(=O)c1ccccc1 (configuration not stated), Cc1ccc(-c2nn(-c3ccccn3)c(=O)c3ccccc23)cc1, COc1ccc(NC(=O)c2sc(N)nc2-c2ccccc2)cc1, O=C(CCC1CCCN(c2ncccn2)C1)NCc1ccc(F)c(F)c1 (configuration not stated), Cn1c(CN2CCN(CCO)CC2)c(C#N)c2ccccc21, S=c1[nH]c2cc(Cl)ccc2s1, Cc1cc(C)nc(NS(=O)(=O)c2ccc(NC(=O)C3COc4ccccc4O3)cc2)n1 (configuration not stated), CN(Cc1nc(-c2cccnc2)no1)S(=O)(=O)c1ccc(Br)cc1, O=[N+]([O-])c1ccc(SCCc2ccccn2)cc1, O=C1CSC(=S)N1/N=C/c1c(F)cccc1F, CCc1c(C)nc2ncnn2c1N1CCN(S(=O)(=O)c2ccc(OC)cc2)CC1, O=[N+]([O-])c1ccc(N2CCCCC2)nc1, O=C(NNC(=S)NC1CCCCC1)c1ccccc1O, c1ccc(-c2ccccc2OCc2nnc3n2CCC3)cc1, Cc1ccc2c(c1)C1CN(C)CCC1N2C(=O)c1ccccc1NS(=O)(=O)c1cccc(C(F)(F)F)c1 (configuration not stated), CN1CCN(c2ncc(CN3C(=O)c4ccccc4C3=O)s2)CC1, CCc1cccc(CC)c1NC(=O)c1cccc(NC(=O)c2ccccc2)c1, Cc1cccc(C(=O)Nc2sc(-c3ccccc3)cc2C(=O)O)c1, COc1cc(CCC(=O)OCC(=O)NCc2ccc(Cl)cc2)cc(OC)c1OC, Cc1ccccc1C(=O)OC(C)CN1CCN(C)CC1 (configuration not stated), CC(C)NS(=O)(=O)c1ccc(CCC(=O)N2CCc3ccccc3C2)cc1, Cc1ccc(-c2csc(NC(=O)c3ccc(Br)cc3)c2C(=O)O)cc1, Cc1ccc(-c2csc(NC(=O)c3ccc(F)cc3)c2C(=O)O)cc1, COc1cc(C(=O)Nc2scc(-c3ccc(C)cc3)c2C(=O)O)cc(OC)c1OC, CC1CCN(C(=O)CCCOc2cc(=O)n(C)c3ccccc23)CC1, O=C(COC(=O)C1(c2ccccc2F)CCCC1)N1CCN(C(=O)c2ccco2)CC1, CC1CCCCC1NC(=O)Cn1nc(-c2ccccc2)ccc1=O (configuration not stated), COc1cc(NC2CCCCC2O)c2nc(-c3ccc(Cl)cc3)ccc2c1 (configuration not stated), Cc1c(NC(=S)NC(=O)c2ccc(-c3ccc(Cl)cc3)o2)cccc1C(=O)O, C/C(=N\NC1=NCCN1)c1ccc(Cl)cc1, CCCCCNC(=O)c1ccc2c(=O)[nH]c3c(C(=O)NCC4CCCO4)sc(=S)n3c2c1 (configuration not stated), CCOCCCn1c(=S)[nH]c2cc(C(=O)N3CCN(C4CCCCC4)CC3)ccc2c1=O, CCOc1cc2[nH]c(=S)n(C(C)C)c(=O)c2cc1OCC, CCOC(=O)C(C)Sc1nnc(NC(=O)c2cccc([N+](=O)[O-])c2C)s1 (configuration not stated), O=C(N/N=C/c1cn[nH]c1-c1ccc(Cl)cc1)c1ccc([N+](=O)[O-])cc1, Cc1ccc(C(=O)NCC(=O)OCC(=O)Nc2ccccc2C#N)s1, Cc1c(NC(=O)/C=C/c2cn(-c3ccccc3)nc2-c2ccccc2)c(=O)n(-c2ccccc2)n1C, COc1ccccc1C(=O)NC(C)c1cccc2ccccc12 (configuration not stated), CN(C)CCNC(=O)C(=O)NCC(c1ccc2c(c1)OCO2)N1CCN(c2ccc(F)cc2)CC1 (configuration not stated), Cc1cccc(N2CCN(C(=O)COc3cc(=O)n(C)c4ccccc34)CC2)c1C, O=S(=O)(Nc1nc2ccccc2s1)c1ccc(Cl)nc1, O=C(NC1CCCCC1)N(Cc1ccccc1)Cc1ccco1, CCN(Cc1ccccc1)S(=O)(=O)c1cc(C(=O)O)ccc1OC, CCc1ccc(OCc2n[nH]c(=S)n2Cc2ccccc2)cc1, O=C(NNC1=C(C(=O)C(F)(F)F)CCC1)c1ccc(Cl)cc1, CCc1ccc2c(c1)C1(NN=C(c3ccc(C)cc3)S1)C(=O)N2 (configuration not stated), CCc1ccc2c(c1)C1(NN=C(c3ccccc3)S1)C(=O)N2 (configuration not stated), Cc1oc2c(F)c(F)c(F)c(F)c2c1S(=O)(=O)Nc1cccc(C(F)(F)F)c1, CC(/C=C1\SC(=S)N(C(C(=O)O)c2ccccc2)C1=O)=C\c1ccccc1 (configuration not stated), Cc1noc(NS(=O)(=O)c2ccc(NC(=O)c3oc4ccc(Cl)cc4c3C)cc2)c1C, Nc1c(C(=O)NCCN2CCOCC2)c2nc3ccccc3nc2n1CCc1ccccc1F, O=C(Nc1cccc(C(F)(F)F)c1)C1CCN(S(=O)(=O)c2cccnc2)CC1, O=C(CSc1ccc2ccccc2c1)Nc1ccncc1, CCc1nnc(NC(=O)CSc2ncc(-c3ccccc3)n2C)s1, O=C(NNC(=S)Nc1ccc(Br)cc1)c1ccccc1Br, COc1ccc(Br)cc1C(=O)NC(=S)Nc1ccc(Cl)c(C(=O)O)c1, CC(Oc1ccc(Cl)cc1)C(=O)NNC(=S)NC(=O)c1ccco1 (configuration not stated), CCCc1cc(=O)[nH]c(SCc2nc3ccccc3s2)n1, O=C(CCc1ccccc1)c1c(O)cc(O)cc1O, COc1ccccc1-c1coc2cc(O)cc(O)c2c1=O, Cc1cc(S(=O)(=O)NCc2ccncc2)c(C)cc1Br, O=C(Nc1ccccc1Cl)c1ccc(S(=O)(=O)NCC2CCCO2)cc1 (configuration not stated), CCC1CCCCN1CCCNC(=O)c1ccc(N2CCOCC2)c(NS(=O)(=O)c2ccc(OC)cc2)c1 (configuration not stated), Cc1ccc(Oc2ccc(S(=O)(=O)NCC(C)(C)N3CCOCC3)cc2)cc1, Cc1ccccc1CNS(=O)(=O)c1ccc2c(c1)OCCO2, COc1ccc(-n2cnnc2SCC(=O)Nc2cc(S(=O)(=O)N3CCCCC3)ccc2C)cc1, CCOC(=O)c1ccc(NS(=O)(=O)c2ccc3c(c2)NC(=O)CCS3)cc1, Cc1ccccc1C(=O)NNC(=S)NC(=O)COc1ccccc1, Cc1ccccc1C(=O)NNC(=S)NC(=O)c1ccc(Cl)cc1Cl, Cc1ccc(C)c(NCC(=O)NNC(=S)Nc2ccccc2)c1, Cc1cccc(C(=O)NNC(=S)NC(=O)c2cccs2)c1, Cc1cccc(C(=O)NC(=S)NNC(=O)c2cccs2)c1, O=C(CC(c1ccccc1)c1ccccc1)Nc1ccncc1, O=C(O)CC(NC(=O)c1sc2ccccc2c1Cl)c1ccc(OC2CCCC2)cc1 (configuration not stated), CC(O)c1cccc(NC(=O)CC(c2ccccc2)c2ccccc2)c1 (configuration not stated), CC1CCCN(CCCNC(=O)c2ccc3c(c2)N(Cc2ccccc2F)C(=O)c2ccccc2S3(=O)=O)C1 (configuration not stated), O=C(O)c1ccc2c(c1)N(Cc1ccc(F)cc1)C(=O)c1ccccc1S2, Cc1ccc(C(=O)N/C(=C\C=C\c2ccccc2)C(=O)NCc2ccco2)cc1, CC(C)c1ccc(C(C)NC(=O)C2CCCC2)cc1 (configuration not stated), O=C(NNC(=S)NC(=O)c1sc2ccccc2c1Cl)c1ccc(Cl)cc1, COc1ccccc1C(=O)NC(=S)NNC(=O)c1sc2ccccc2c1Cl, Cc1onc(-c2ccccc2)c1C(=O)NNC(=S)NC(=O)c1ccc(Br)cc1, CCCOc1ccc(C(=O)NC(=S)NNC(=O)c2c(-c3ccccc3)noc2C)cc1, CCn1c(=O)n(CC)c2cc(S(=O)(=O)N3CCc4ccccc43)ccc21, O=C(NNS(=O)(=O)c1ccccc1[N+](=O)[O-])c1cc2ccccc2cc1O, C=CCN(CC=C)S(=O)(=O)c1ccc2nc(NC(=O)C3CCCO3)sc2c1 (configuration not stated), CCOC(=O)c1sc(NC(=O)CSc2nc3c(c(=O)n2-c2ccc(C)cc2)SCC3)c(C(=O)OCC)c1C, CC(OC(=O)CCN1C(=O)c2cccc([N+](=O)[O-])c2C1=O)C(=O)Nc1cc(Cl)cc(Cl)c1 (configuration not stated), CCc1c(C2(O)CCCCC2)[nH]c2cc(C(F)(F)F)ccc12, Cc1cc(NS(=O)(=O)c2ccc(NC(=O)/C=C/c3c(F)cccc3Cl)cc2)nc(C)n1, Cc1ccc(NC(=O)c2ccc(Cn3cc([N+](=O)[O-])cn3)cc2)c(C)c1, Cc1cc(C)cc(NC(=O)c2ccc(N3C(=O)C4CCCCC4C3=O)cc2)c1 (configuration not stated)
